Screening results from PubChem BioAssay.
This is a sample that favours compounds with a hit; in the whole collection about 32% have one here.
CYP2C9 activ: increases human cytochrome P450 2C9 activity; P11712; recombinant CYP2C9, luciferin-H conversion, luminescence; hits give high values; factor 1 = untreated enzyme, 0 = blocked; activation factor at 5 µM; hit rate 1.4% among 96,000; AID 1024;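 active means activation factor of 2 or more for CYP2C9 at a 5 µM dose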
PostGolgi yeast: growth inhibition of a yeast mutant, post-Golgi transport screen; post-Golgi transport phenotypic cell assay; inhibition, % at 10 µM; hit rate 0.9% among 98,000;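 further: yeast cells grown in 1536-well plates; yeast grown about 18 h at 30C before absorbance read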
CYP2C19 activ: increases human CYP2C19 enzyme activity; recombinant CYP2C19, luciferin-H EGE luminescence; hits give high values; 0 = fully inhibited enzyme, 1 = untreated enzyme; activation factor at 5 µM; 96,000 tested, under 10 active; AID 1025;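 active means activation factor of at least 2 at 5 µM in the primary screen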
Target sequence (P33261 whole entry, looked up): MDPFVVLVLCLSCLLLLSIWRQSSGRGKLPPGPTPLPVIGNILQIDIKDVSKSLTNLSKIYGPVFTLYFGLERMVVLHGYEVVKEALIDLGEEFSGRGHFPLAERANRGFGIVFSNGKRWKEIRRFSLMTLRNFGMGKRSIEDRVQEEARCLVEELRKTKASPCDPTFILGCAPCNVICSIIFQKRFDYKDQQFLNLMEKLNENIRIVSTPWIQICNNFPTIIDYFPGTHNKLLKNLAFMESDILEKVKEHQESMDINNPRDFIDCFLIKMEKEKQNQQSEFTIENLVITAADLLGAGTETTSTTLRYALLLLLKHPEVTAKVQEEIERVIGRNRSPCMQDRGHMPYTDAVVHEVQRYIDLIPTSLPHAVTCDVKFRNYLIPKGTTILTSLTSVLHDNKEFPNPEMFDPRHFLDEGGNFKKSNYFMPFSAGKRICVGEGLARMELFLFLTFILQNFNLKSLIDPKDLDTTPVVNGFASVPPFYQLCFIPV
CYP2C9 inh: human CYP2C9 inhibition | inhibition, % at 5 µM | CYP2C9 Supersomes, luciferin-H conversion, luminescence | hit rate 20% among 96,000;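 active means blocking of liver enzyme CYP2C9 beyond about 50% at 5 µM, limit read from the data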
CYP2C19 inhib: human CYP2C19 inhibition. P33261. CYP2C19 Supersomes, luciferin-H EGE luminescence, 30 min. inhibition, % at 5 µM. hit rate 21% among 96,000;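 active means CYP2C19 inhibition above a set limit at 5 µM in the primary screen, cut at about 50% in these data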
PostGolgi ctrl: inhibits growth of the yeast control strain; efflux-deficient yeast background strain, growth absorbance A615, 16 h; inhibition, % at 10 µM; hit rate 5% among 98,000
Of the large screens only hits and unclear results are named; the others gave an inactive call. Unless noted, no stated cut-off is given here; in the data, active means inhibition above about 30%; inactive means the rest.

CCOc1ccccc1C1C(C(=O)Nc2ccccc2OC)=C(C)Nc2nnnn21 (configuration not stated)	CYP2C9 inh 52, CYP2C19 inhib 88
CC(=O)c1c(C(C)=O)c(C)n(Cc2ccc(Cl)cc2)c1C	CYP2C19 inhib 86.5
COC(=O)C1=C(C)N(C)C(C)=C(C(=O)OC)C1c1ccccc1C	CYP2C9 inh 96.3, CYP2C19 inhib 98.5
Cc1occc1-c1nnc(SCC(=O)NCc2cccs2)n1CC1CCCO1 (configuration not stated)	none
O=C1CSc2ccc(C(=O)NCCC3=CCCCC3)cc2N1	none
FC(F)(F)c1cc(-c2ccc(Cl)cc2)nc2ncnn12	none
Cc1cc(N2C(=O)C(=O)/C(=C(/O)c3ccccc3)C2c2cccs2)no1 (configuration not stated)	CYP2C9 inh 70.8
O=C(CSc1ncn[nH]1)Nc1nnc(-c2ccccc2)s1	none
CCc1sc(C(=O)N2CCN(S(C)(=O)=O)CC2)cc1Br	none
O=c1oc2ccccc2c2c1ncn2C1CCCCC1	none
CCOc1ccc(S(=O)(=O)N/N=C2/CC(c3ccccc3)Oc3ccccc32)cc1 (configuration not stated)	CYP2C9 inh 87.6, CYP2C19 inhib 55.5
Nc1c(-c2ccc(Cl)cc2)cnn1C1CCS(=O)(=O)C1 (configuration not stated)	none
Cc1cc(C)n(C(=O)c2cc3ccccc3c(=O)o2)n1	none
Cc1c(NS(=O)(=O)c2ccc3[nH]c(=O)[nH]c3c2)c(=O)n(-c2ccccc2)n1C	none
CCOc1ccc(C2/C(=C(/O)c3ccc(F)cc3)C(=O)C(=O)N2CCCN(C)C)cc1 (configuration not stated)	PostGolgi ctrl 44.1
CCCCNC(=O)CC1N=C2c3ccccc3N=C(SCC(=O)Nc3ccc(OC)cc3)N2C1=O (configuration not stated)	CYP2C9 inh 60
C=CCn1c(CCNC(=O)c2cccs2)nnc1SCC(=O)c1cccc([N+](=O)[O-])c1	none
CCOC(=O)NC1(C(F)(F)F)C(=O)N(Cc2ccccn2)C2=C1C(=O)CC(C)(C)C2 (configuration not stated)	none
O=C(Nc1ccc(-c2nc3ccccc3o2)cc1)c1ccc(N2C(=O)C3C4C=CC(C4)C3C2=O)cc1 (configuration not stated)	none
O=c1cc(O)nc(SCc2ccccc2)n1-c1ccccc1	none
COC(=O)C(NC(C)=O)(Nc1sc2c(c1C(N)=O)CCCC2)C(F)(F)F (configuration not stated)	none
O=C(COC(=O)c1cnccn1)NCc1ccccc1	none
Cc1nnc(C)c2c(C)n(C(c3ccccc3)c3ccccc3)c(C)c12	CYP2C9 inh 56.0
CC(C)(C#N)NC(=O)c1ccco1	none
CC(=O)NCCn1c(SCc2ccccc2F)nc2ccccc2c1=O	CYP2C9 inh 97.4, CYP2C19 inhib 98.4
S=C(Nc1ccccc1)Nc1cc(Cl)ccc1Oc1ccccc1	CYP2C9 inh 95, CYP2C19 inhib 96
COc1cc2nc(CN(C)CC(=O)Nc3ccc(N4CCOCC4)cc3)[nH]c(=O)c2cc1OC	none (no result: PostGolgi yeast, PostGolgi ctrl)
O=C(Nc1ccc(OC(F)(F)F)cc1)c1n[nH]c(Cn2cncn2)n1	none
COc1cccc(C2CC(c3ccccc3Cl)n3nc(N)nc3N2)c1 (configuration not stated)	CYP2C19 inhib 85
C=CCn1c(=N)c(C(=O)OCC)cc2c(=O)n3cc(C)ccc3nc21	none (no result: PostGolgi yeast, PostGolgi ctrl)
COC(=O)C1CCN(C(=O)Cc2ccc(Br)cc2)CC1	CYP2C19 inhib 90
CCC(C)c1ccccc1NC(=O)c1cccnc1 (configuration not stated)	PostGolgi ctrl 52
Cc1ccc(NC(=O)O/N=C2\CCCCC2c2ccc([N+](=O)[O-])cc2[N+](=O)[O-])cc1 (configuration not stated)	CYP2C9 inh 82
Cn1c(=O)c2c(nc(Oc3ccc(-c4ccccc4)cc3)n2C)n(C)c1=O	none
O=C(NCCSCc1ccco1)Nc1cccc(Cl)c1	CYP2C19 inhib 64.5
CCOC(=O)c1ccc(NC(=O)c2ccc(NS(C)(=O)=O)cc2)cc1	none
Clc1ccc(-c2nnn(Cc3nc4ccccc4s3)n2)cc1	none
Cc1cc2c(c(=O)n1CC1CCCO1)C(c1ccc3c(c1)OCO3)C(C#N)=C(N)O2 (configuration not stated)	none (no result: CYP2C9 activ, CYP2C19 activ, CYP2C9 inh, CYP2C19 inhib)
Cc1cccc(Oc2sc(C(=O)c3ccccc3)c(N)c2C#N)c1	CYP2C19 inhib 61
Clc1ccc(NNc2ccnc3cc(Cl)ccc23)cc1	CYP2C9 inh 80.2, CYP2C19 inhib 66.5
CCc1cccc(CC)c1NC(=O)C1SC(=Nc2ccccc2C)C(c2nc3ccccc3s2)=C1N (configuration not stated)	none
COc1ccc(N2CCN(C(CNS(=O)(=O)c3cccs3)c3cccnc3)CC2)cc1 (configuration not stated)	CYP2C9 inh 56, CYP2C19 inhib 69
Fc1ccc(OCCOCCNCC2CCCO2)cc1 (configuration not stated)	none (no result: CYP2C9 activ, CYP2C19 activ, CYP2C9 inh, CYP2C19 inhib)
CCCn1c(=O)[nH]c(=O)c2c1nc(-c1ccc(OC(F)F)c(OC)c1)n2CCOC	CYP2C9 inh 53.9
CCc1cccc(C)c1NC(=O)C1CCCO1 (configuration not stated)	none
COc1cccc(-c2csc3nc[nH]c(=O)c23)c1	CYP2C19 inhib 59
CCn1nc(C(=O)NC2=NCCS2)c2ccccc2c1=O	none
CCc1ccc2c(c1)/C(=C/C(=O)c1cccs1)C(=O)N2	PostGolgi yeast 76, PostGolgi ctrl 87
CCCCSCCCNC(=O)Nc1cccc(OC)c1	PostGolgi yeast 36.5, CYP2C9 inh 72.6, CYP2C19 inhib 80.5
COc1cc(NC(=O)c2ccc(-c3ccc(Br)cc3)o2)ccc1NC(=O)C(C)C	CYP2C19 inhib 54.4
N#CC1=C(N)SC(N)=C(C#N)C1CCC1CCCCC1	none
O=CN(Cc1ccco1)C1(C(=O)NC2CCCCC2)CCCCC1	none
Cc1ccc(-c2nnn(CC(=O)N3CCC(C)CC3)n2)o1	none
COc1ccc(S(=O)(=O)N(CC(=O)O)c2ccc(C)cc2)cc1	none
CCOC(=O)c1ccc(NC(=O)c2nccnc2C(=O)O)cc1	none
Cc1ccc(Nc2cc(C)nn2-c2nc(C)cc(=O)[nH]2)cc1	PostGolgi yeast 94.2, PostGolgi ctrl 100.2
C/C(=N\NC(N)=O)c1ccc(Cl)cc1	none
CCOc1ccc2[nH]c(=O)c(C(c3nnnn3CC3CCCO3)N3CCc4ccccc4C3)cc2c1 (configuration not stated)	CYP2C9 inh 67.5, CYP2C19 inhib 50.0
